Experiment in all cases: DAPPL (digital affinity profiling via proximity ligation, sequencing); 10 mM Tris-HCl pH 7.5, 50 mM NaCl, 1 mM DTT, 4% glycerol, room temperature, 30 min; GST-TFs on glutathione beads, 16-mer random dsDNA library, 0.1% formaldehyde crosslink after washing; high values mean tight binding
One test has as its target T1, FLI1 (Homo sapiens, UniProt Q01543 1-452).
T1 sequence: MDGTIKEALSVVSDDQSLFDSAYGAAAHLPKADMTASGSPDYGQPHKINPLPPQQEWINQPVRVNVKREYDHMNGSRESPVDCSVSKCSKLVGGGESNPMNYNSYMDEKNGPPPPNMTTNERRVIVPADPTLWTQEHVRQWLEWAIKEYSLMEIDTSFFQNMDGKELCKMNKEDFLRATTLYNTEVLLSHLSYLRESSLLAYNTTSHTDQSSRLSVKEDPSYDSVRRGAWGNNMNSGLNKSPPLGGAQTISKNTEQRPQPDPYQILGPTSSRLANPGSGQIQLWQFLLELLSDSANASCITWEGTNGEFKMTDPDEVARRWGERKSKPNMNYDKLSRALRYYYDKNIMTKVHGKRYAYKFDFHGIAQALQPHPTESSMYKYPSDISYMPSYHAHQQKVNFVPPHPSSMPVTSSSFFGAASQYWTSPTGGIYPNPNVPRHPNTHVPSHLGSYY
The conditions noted are these: protein: recombinant; tags: N-terminal GST; dsDNA, one strand shown. The procedure, abridged:
(§1)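 Sequencing on an Illumina NextSeq500 followed washing, crosslinking with 0.1% formaldehyde, proximity ligation (BsaI/T4 ligase, 1 h, 37 °C) and PCR amplification of pools that had been incubated for 30 min at room temperature with 200 nmole of a random double-stranded 16-mer DNA library in Tris/NaCl/DTT/glycerol buffer. Each pool held DNA-barcoded human transcription factors, expressed in yeast as GST fusions and captured on glutathione beads, plus a tag-only sample. Binding signal is a hexamer's read frequency for a factor divided by its frequency in the tag-only sample.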

Another test addresses T2, ELK1 (Homo sapiens, UniProt P19419 1-428).
T2 sequence: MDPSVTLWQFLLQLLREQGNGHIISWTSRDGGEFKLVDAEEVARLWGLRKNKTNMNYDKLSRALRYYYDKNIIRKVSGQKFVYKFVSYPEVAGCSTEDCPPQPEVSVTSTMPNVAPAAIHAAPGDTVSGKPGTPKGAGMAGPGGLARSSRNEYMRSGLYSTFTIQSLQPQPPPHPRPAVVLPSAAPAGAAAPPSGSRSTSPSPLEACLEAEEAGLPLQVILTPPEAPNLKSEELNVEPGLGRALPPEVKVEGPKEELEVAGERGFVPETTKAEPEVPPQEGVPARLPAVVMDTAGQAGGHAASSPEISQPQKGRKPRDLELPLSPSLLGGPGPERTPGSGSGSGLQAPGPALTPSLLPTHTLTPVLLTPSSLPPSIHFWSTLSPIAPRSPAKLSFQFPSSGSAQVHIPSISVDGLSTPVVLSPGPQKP
The following applies: protein: recombinant; tags: N-terminal GST; dsDNA, one strand shown. In outline:
as §1

A further test has as its target T3, GABPA (Homo sapiens, UniProt Q06546 1-454).
T3 sequence: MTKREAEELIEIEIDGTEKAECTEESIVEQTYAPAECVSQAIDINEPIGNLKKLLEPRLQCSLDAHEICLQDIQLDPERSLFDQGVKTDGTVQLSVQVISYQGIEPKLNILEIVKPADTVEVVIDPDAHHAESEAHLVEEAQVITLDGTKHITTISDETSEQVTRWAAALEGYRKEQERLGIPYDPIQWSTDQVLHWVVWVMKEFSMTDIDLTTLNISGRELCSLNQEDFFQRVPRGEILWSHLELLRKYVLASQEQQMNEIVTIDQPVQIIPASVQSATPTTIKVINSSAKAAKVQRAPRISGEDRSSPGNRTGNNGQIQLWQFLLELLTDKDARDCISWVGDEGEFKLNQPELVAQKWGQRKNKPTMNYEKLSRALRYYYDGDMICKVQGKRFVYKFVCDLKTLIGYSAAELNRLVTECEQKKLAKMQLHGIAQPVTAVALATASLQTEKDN
The conditions noted are these: protein: recombinant; tags: N-terminal GST; dsDNA, one strand shown. In outline: as §1

The target in a further test is T4, ERG (Homo sapiens, UniProt P11308 1-479).
T4 sequence: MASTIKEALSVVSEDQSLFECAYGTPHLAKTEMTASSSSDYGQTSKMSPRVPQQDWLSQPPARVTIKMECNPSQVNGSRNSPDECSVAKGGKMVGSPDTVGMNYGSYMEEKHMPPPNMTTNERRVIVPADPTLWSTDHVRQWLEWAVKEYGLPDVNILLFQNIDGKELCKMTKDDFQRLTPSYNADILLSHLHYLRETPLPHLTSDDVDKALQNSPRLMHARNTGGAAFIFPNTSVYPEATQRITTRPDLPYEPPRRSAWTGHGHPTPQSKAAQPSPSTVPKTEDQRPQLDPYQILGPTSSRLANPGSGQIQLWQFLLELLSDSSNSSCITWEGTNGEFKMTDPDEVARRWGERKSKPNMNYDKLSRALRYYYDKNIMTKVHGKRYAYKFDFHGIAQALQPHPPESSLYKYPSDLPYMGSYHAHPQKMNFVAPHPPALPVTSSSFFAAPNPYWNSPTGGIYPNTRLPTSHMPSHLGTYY
The conditions noted are these: protein: recombinant; tags: N-terminal GST; dsDNA, one strand shown. The procedure, abridged:
as §1

The target of another test is ELF1 (Homo sapiens, UniProt P32519 1-619). The conditions noted are these: protein: recombinant; tags: N-terminal GST; dsDNA, one strand shown. The procedure, abridged: as §1
Sequence of ELF1 (P32519 whole entry): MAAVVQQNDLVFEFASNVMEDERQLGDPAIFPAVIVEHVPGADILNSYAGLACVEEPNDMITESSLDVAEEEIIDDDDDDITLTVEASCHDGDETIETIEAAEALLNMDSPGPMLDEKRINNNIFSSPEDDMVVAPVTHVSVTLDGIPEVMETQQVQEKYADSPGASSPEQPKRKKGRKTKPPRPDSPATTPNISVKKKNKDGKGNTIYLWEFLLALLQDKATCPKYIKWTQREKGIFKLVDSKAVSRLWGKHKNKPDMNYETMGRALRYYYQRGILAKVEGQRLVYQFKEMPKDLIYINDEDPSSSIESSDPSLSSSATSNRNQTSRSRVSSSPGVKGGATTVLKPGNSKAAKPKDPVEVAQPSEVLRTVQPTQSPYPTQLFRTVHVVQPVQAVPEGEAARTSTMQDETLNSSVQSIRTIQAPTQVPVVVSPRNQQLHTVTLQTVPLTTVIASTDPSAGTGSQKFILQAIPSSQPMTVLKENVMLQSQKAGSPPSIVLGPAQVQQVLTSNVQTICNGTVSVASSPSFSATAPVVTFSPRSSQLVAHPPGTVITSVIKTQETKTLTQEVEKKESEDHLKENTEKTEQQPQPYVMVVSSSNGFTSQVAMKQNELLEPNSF
Another test concerns the target T5, EHF (Homo sapiens, UniProt Q9NZC4 1-300).
T5 sequence: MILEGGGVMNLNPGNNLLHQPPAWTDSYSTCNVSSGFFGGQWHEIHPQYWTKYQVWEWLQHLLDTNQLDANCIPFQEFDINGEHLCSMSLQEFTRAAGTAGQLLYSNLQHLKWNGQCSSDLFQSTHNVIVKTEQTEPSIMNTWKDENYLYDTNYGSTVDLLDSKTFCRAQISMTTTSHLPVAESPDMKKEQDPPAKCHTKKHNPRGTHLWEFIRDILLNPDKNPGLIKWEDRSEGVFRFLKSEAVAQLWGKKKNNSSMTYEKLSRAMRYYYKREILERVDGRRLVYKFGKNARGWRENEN
The following applies: protein: recombinant; tags: N-terminal GST; dsDNA, one strand shown. The procedure, abridged: as §1

For a further test, the target named is SPIB (Homo sapiens, UniProt Q01892 1-262). The following applies: protein: recombinant; tags: N-terminal GST; dsDNA, one strand shown. In outline:
as §1

A further test has as its target T6, ELK3 (Homo sapiens, UniProt P41970 1-407).
T6 sequence: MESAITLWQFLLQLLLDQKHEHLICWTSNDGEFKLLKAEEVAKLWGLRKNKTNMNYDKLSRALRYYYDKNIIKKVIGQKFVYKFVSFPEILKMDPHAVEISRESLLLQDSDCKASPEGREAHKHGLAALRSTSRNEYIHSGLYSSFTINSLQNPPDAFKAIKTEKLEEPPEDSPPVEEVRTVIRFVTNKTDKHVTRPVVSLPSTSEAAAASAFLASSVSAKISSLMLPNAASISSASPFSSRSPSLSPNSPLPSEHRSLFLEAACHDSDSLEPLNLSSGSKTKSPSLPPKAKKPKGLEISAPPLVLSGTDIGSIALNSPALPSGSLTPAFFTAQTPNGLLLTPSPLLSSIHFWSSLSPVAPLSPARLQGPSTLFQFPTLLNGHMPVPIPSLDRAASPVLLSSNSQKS
The conditions noted are these: protein: recombinant; tags: N-terminal GST; dsDNA, one strand shown. In outline:
as §1

Another test has as its target T7, FEV (Homo sapiens, UniProt Q99581 1-238).
T7 sequence: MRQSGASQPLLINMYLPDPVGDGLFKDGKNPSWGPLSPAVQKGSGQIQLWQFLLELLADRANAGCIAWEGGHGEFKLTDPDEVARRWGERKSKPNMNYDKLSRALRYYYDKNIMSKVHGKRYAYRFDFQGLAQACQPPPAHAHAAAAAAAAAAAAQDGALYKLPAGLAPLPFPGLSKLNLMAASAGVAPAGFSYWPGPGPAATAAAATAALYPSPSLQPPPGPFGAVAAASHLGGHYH
The following applies: protein: recombinant; tags: N-terminal GST; dsDNA, one strand shown. In outline: as §1

For another test, the target named is ETV5 (Homo sapiens, UniProt P41161 1-510). The following applies: protein: recombinant; tags: N-terminal GST; dsDNA, one strand shown. The procedure, abridged: as §1
Sequence of ETV5 (P41161 whole entry): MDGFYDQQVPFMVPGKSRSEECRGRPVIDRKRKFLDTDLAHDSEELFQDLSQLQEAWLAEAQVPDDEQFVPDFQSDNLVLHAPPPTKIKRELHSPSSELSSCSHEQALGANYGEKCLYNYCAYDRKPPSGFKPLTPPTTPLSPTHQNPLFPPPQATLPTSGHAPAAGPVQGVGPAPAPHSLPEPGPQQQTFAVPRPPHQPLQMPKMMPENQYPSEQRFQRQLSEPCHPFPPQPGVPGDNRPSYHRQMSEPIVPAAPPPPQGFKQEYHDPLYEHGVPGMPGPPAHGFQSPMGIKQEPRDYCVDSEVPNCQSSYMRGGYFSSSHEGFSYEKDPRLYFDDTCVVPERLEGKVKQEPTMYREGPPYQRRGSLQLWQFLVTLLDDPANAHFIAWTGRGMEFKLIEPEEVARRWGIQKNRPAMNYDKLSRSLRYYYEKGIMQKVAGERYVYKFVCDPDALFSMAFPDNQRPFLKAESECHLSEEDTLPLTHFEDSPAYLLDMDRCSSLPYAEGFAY
Another test has as its target HSF1 (Homo sapiens, UniProt Q00613 1-529). The conditions noted are these: protein: recombinant; tags: N-terminal GST; chain copies: 3; dsDNA, one strand shown. The procedure, abridged:
as §1

The next test has as its target T8, SPIC (Homo sapiens, UniProt Q8N5J4 1-248).
T8 sequence: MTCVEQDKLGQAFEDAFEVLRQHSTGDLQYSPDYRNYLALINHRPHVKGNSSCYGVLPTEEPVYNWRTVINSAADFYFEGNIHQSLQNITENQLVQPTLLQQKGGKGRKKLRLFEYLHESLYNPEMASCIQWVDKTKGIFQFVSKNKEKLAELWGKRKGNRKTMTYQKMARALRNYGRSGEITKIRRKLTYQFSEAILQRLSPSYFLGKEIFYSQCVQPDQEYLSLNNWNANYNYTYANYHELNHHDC
The conditions noted are these: protein: recombinant; tags: N-terminal GST; dsDNA, one strand shown. In outline:
as §1

The next test deals with ELF4 (Homo sapiens, UniProt Q99607 1-663). The conditions noted are these: protein: recombinant; tags: N-terminal GST; dsDNA, one strand shown. In outline:
as §1

For the next test, the target named is T9, ELK4 (Homo sapiens, UniProt P28324-2 1-405).
T9 sequence: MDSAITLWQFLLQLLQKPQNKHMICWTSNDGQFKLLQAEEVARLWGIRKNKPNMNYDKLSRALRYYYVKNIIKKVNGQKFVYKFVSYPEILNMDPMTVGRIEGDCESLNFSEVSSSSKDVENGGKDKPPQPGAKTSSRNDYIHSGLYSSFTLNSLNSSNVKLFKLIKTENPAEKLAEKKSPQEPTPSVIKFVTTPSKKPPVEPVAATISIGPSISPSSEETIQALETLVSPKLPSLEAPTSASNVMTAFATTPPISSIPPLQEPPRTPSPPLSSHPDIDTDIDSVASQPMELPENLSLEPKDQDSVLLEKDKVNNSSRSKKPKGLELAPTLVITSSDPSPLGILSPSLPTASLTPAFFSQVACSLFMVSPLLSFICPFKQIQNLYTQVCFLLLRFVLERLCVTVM
The following applies: protein: recombinant; tags: N-terminal GST; dsDNA, one strand shown. The procedure, abridged:
as §1

Another test has as its target T10, ETV2 (Homo sapiens, UniProt O00321 1-342).
T10 sequence: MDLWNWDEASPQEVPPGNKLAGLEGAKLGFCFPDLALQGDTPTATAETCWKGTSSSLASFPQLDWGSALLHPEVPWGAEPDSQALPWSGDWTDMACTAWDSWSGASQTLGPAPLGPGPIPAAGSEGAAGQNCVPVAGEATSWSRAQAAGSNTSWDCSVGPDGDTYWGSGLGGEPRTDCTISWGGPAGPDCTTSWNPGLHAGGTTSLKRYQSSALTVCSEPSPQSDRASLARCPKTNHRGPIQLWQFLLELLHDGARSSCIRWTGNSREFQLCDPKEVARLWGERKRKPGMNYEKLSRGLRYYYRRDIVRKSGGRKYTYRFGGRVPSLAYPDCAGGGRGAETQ
The conditions noted are these: protein: recombinant; tags: N-terminal GST; dsDNA, one strand shown. The procedure, abridged:
as §1

The next test has as its target T11, ELF3 (Homo sapiens, UniProt P78545 1-371).
T11 sequence: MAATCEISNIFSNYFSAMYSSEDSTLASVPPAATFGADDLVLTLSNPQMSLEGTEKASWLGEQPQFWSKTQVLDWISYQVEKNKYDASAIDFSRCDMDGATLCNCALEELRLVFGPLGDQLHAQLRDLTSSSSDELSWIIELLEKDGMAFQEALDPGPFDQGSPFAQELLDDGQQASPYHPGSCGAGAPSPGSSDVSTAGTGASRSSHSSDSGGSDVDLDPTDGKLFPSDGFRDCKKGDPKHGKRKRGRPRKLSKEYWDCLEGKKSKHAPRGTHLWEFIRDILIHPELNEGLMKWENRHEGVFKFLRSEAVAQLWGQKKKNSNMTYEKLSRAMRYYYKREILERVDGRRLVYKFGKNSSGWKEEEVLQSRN
The conditions noted are these: protein: recombinant; tags: N-terminal GST; dsDNA, one strand shown. In outline:
as §1

The target of the next test is ETV1 (Homo sapiens, UniProt P50549 1-477). The conditions noted are these: protein: recombinant; tags: N-terminal GST; dsDNA, one strand shown. In outline: as §1
Sequence of ETV1 (P50549 whole entry): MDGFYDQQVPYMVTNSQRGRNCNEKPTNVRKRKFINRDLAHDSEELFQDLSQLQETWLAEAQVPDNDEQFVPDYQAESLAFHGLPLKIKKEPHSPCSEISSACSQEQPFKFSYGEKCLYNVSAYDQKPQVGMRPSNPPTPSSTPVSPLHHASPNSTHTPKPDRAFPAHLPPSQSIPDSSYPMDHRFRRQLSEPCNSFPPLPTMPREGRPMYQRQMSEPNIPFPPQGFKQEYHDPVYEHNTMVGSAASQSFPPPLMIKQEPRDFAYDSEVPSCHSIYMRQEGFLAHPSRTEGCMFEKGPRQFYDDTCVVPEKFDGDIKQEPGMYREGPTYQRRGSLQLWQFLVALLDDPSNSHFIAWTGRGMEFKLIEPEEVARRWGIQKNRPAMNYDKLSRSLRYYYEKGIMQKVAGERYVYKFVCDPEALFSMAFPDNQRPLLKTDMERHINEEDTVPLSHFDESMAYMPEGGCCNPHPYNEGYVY

Sequence of SPIB (Q01892 whole entry): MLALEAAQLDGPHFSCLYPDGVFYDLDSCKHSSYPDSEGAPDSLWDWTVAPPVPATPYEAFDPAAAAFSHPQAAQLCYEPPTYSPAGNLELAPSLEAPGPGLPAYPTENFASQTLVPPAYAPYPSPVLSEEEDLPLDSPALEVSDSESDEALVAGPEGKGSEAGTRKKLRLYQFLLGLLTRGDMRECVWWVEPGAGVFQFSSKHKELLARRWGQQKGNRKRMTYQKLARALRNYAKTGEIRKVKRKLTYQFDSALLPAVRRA
Sequence of HSF1 (Q00613 whole entry): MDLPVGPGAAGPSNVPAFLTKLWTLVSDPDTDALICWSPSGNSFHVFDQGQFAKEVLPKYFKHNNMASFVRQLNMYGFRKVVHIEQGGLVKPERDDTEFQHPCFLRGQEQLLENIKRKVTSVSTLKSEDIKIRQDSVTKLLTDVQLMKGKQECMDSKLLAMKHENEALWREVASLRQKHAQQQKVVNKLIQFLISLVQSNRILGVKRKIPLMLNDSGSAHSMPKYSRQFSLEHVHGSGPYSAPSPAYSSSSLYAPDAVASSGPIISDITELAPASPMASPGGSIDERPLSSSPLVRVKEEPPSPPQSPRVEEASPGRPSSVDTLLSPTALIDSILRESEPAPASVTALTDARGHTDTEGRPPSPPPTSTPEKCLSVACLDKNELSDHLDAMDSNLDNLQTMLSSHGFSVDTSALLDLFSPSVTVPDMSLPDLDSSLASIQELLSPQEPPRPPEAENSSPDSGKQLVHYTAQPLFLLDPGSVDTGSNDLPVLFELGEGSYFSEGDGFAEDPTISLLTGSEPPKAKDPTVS
Sequence of ELF4 (Q99607 whole entry): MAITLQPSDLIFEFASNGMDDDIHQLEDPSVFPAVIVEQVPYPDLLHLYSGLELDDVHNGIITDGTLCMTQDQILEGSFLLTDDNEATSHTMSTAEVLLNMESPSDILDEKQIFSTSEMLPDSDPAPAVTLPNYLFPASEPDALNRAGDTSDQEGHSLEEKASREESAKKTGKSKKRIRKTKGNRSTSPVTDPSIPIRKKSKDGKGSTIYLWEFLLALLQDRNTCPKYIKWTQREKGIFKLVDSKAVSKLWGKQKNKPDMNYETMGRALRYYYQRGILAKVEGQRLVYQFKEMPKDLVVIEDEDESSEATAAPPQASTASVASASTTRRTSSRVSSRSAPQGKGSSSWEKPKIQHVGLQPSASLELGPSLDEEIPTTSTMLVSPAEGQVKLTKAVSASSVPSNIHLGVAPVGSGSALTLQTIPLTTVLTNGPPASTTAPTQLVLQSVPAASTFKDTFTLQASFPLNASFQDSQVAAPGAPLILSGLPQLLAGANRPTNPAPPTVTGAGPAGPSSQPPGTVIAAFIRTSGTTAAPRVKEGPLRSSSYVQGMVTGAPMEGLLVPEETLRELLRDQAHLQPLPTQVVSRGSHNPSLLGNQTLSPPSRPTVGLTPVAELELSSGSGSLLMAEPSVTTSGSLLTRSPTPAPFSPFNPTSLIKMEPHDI

As for GCACGA, the binding signal with FLI1 is 1.14 fold enrichment (6-mer frequency, TF over GST control); with ELK1 it was 1.02 fold enrichment (6-mer frequency, TF over GST control); in the test with GABPA it was 1.23 fold enrichment (6-mer frequency, TF over GST control); in the test with ERG it was 1.02 fold enrichment (6-mer frequency, TF over GST control); in the test with ELF1 it was 1.05 fold enrichment (6-mer frequency, TF over GST control); with EHF, 1.09 fold enrichment (6-mer frequency, TF over GST control). The binding signal with SPIB was 1.08 fold enrichment (6-mer frequency, TF over GST control); in the test with ELK3, 1 fold enrichment (6-mer frequency, TF over GST control); in the test with FEV it was 1.09 fold enrichment (6-mer frequency, TF over GST control); with ETV5 it was 1.15 fold enrichment (6-mer frequency, TF over GST control); with HSF1, 1.04 fold enrichment (6-mer frequency, TF over GST control); with SPIC, 1.18 fold enrichment (6-mer frequency, TF over GST control). For the same sequence, the binding signal with ELF4 is 1.1 fold enrichment (6-mer frequency, TF over GST control); with ELK4, 1.13 fold enrichment (6-mer frequency, TF over GST control); with ETV2, 1.31 fold enrichment (6-mer frequency, TF over GST control); with ELF3, 1.16 fold enrichment (6-mer frequency, TF over GST control); with ETV1, 1.05 fold enrichment (6-mer frequency, TF over GST control).

These data come from publication PMC7862700, “An all-to-all approach to the identification of sequence-specific readers for epigenetic DNA modifications on cytosine”.
